High-throughput results as filed in PubChem BioAssay.
RAD52 inh: inhibitors of human RAD52 DNA annealing; P43351; recombinant RAD52 DNA annealing, FRET fluorescence; inhibition, % at 18.7 µM; 360,000 tested, 0.46% active; AID 651710;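 active means every replicate showing at least 50% inhibition; inconclusive means mean inhibition at least 50% but not in every replicate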
DENV2 CPE rescue: protects cells from dengue virus 2 cytopathic effect. DENV2-infected cells, cytopathic effect rescue, plate reader. CPE inhibition, % at 9.99 µM. 350,000 tested, 1.7% active. AID 651640; in the data active means CPE inhibition above about 20%, passing the limit was not always enough; inconclusive means no clear call, values can overlap the other calls; tested in BHK-21 cells
RAD54 inh: blocks human RAD54 Holliday junction branch migration; Q92698; FAM/BHQ fluorescence; inhibition, % at 10.4 µM; 360,000 tested, 0.14% active; AID 602329;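 active means mean normalized replicate activity at least 40 and at least half of replicates scoring 40 or more; inconclusive means only one of the two criteria met; inactive means mean below 40 and under half of replicates reaching 40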;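 further: inhibitors cause a drop in the FAM fluorescence signal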
dFosB activator: enhances mouse delta FosB homodimer DNA binding. purified delta FosB, TAMRA-CDK5 oligo fluorescence polarization; percent of positive-control signal above neutral wells. 340,000 tested, 0.99% active. P13346. activation, % at 25 µM. AID 493131;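 active means mean activation above about 17%, with every replicate also reaching it, limit read from the data, passing the limit was not always enough; inconclusive means only one of the two conditions met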
MLL AF4-AF9 inh: inhibitors of human MLL-AF4/AF9 interaction; inhibition, % at 10 µM; AlphaScreen, biotin-AF4 peptide binding to FLAG-AF9; 350,000 tested, 0.47% active; P42568; AID 651704;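 active means every replicate reaching a set inhibition limit, whatever the replicate mean, cut at about 25% in these data; inconclusive means mean inhibition reaches that limit but some replicates miss it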
Target sequence (P42568 whole entry, looked up): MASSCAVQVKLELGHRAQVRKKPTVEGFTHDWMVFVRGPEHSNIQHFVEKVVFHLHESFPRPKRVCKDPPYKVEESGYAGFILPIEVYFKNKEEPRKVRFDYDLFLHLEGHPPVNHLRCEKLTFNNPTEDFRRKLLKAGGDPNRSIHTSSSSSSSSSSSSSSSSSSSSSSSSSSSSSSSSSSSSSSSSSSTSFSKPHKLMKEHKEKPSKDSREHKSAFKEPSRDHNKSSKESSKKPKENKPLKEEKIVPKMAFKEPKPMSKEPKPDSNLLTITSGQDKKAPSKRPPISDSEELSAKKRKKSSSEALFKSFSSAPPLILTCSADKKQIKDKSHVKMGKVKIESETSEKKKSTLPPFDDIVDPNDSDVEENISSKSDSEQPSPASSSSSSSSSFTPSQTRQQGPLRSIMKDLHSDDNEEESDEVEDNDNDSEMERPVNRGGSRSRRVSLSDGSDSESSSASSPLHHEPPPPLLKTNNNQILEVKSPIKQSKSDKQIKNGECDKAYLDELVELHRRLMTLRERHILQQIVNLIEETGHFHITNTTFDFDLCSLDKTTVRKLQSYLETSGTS
INS-1E GSIS act: GLuc luminescence reporter in INS-1E cells, primary screen for activators of glucose-dependent secretion of insulin; INS-1E GLuc reporter insulin secretion, 2-3 h; activation, % at 16.6 µM; 370,000 tested, 0.61% active; AID 743287;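 active means lowest replicate activation of at least 40%, so every replicate reaches that level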
Each line names hits and unclear results; the compound was inactive in the other large screens; ! = repeats disagree. The list is not random: actives were taken first. Their share in the collection is about 3.1%.

COc1ccc(N2CCN(C(=O)Cn3cncn3)CC2)cc1	none (no result: DENV2 CPE rescue)
C[C@@H]1CCCCO[C@H](CN(C)C(=O)CCCN(C)C)[C@H](C)CN([C@@H](C)CO)C(=O)c2cc(NS(=O)(=O)c3cccs3)ccc2O1	none (no result: dFosB activator)
CCCNC(=O)N(C)C[C@@H]1Oc2cc(-c3ccccc3F)ccc2S(=O)(=O)N([C@H](C)CO)C[C@@H]1C	none (no result: dFosB activator)
CC(=O)c1cccc(NC(=O)COC(=O)c2cccc(N3C(=O)c4ccccc4C3=O)c2)c1	none
C(=C\c1ccc(C2[C@H]3CNC[C@@H]2N3CC2CCOCC2)cc1)/c1ccccc1 (stereo partly drawn)	DENV2 CPE rescue inconclusive (no result: RAD52 inh, RAD54 inh, dFosB activator, MLL AF4-AF9 inh)
COc1ccc(-c2cc(C(=O)NCCCN3CCCC3=O)c3ccccc3n2)cc1	DENV2 CPE rescue 58
CN1CCN(c2ncnc3c2ncn3[C@H]2CN(Cc3ccc(Cl)cc3)C[C@@H](CO)O2)CC1	DENV2 CPE rescue 34.8 (no result: dFosB activator, INS-1E GSIS act)
C[C@@H]1CN([C@@H](C)CO)C(=O)c2cc(NS(=O)(=O)c3ccc(F)cc3)ccc2O[C@H]1CN(C)S(=O)(=O)c1cccs1	DENV2 CPE rescue 46 (no result: dFosB activator)
CC1C=NC(S(=O)(=O)N2CC[C@@H]3[C@H]2c2cc(-c4cccc(F)c4)ccc2N(C)[C@H]3CO)=N1 (stereo partly drawn)	none (no result: dFosB activator)
CN(C)CC(=O)Nc1ccc2c(c1)[C@H]1C[C@@H](CC(=O)NCc3ccccc3)O[C@H](CO)[C@H]1O2	DENV2 CPE rescue 21 (no result: dFosB activator)
C[C@H]1CCCCO[C@H](CN(C)C(=O)CCCN(C)C)[C@@H](C)CN([C@@H](C)CO)C(=O)c2cc(NC(=O)c3ccccc3)ccc2O1	DENV2 CPE rescue 53 (no result: dFosB activator)
Cc1ncc(C(O)c2ccc(N(C)C)cc2)n1Cc1ccccc1 (stereo not drawn)	none (no result: dFosB activator, INS-1E GSIS act)
COCc1cccc(-c2csc(C(N)c3ccc(F)c(F)c3)n2)c1 (stereo not drawn)	DENV2 CPE rescue 21.1 (no result: dFosB activator)
C[C@@H]1CCCCO[C@H](CN(C)S(=O)(=O)c2ccc(Cl)cc2)[C@@H](C)CN([C@H](C)CO)C(=O)c2cc(NC(=O)CCC(F)(F)F)ccc2O1	none (no result: dFosB activator)
COc1ccc2c(=O)cc(-c3ccncc3)oc2c1OC	DENV2 CPE rescue 33
CC(=O)c1cccc(NC(=S)N2CCN(S(=O)(=O)c3ccc(F)cc3)CC2)c1	DENV2 CPE rescue inconclusive
COc1ccccc1C(=O)COC(=O)CCN=C1NS(=O)(=O)c2ccccc21	none
CN1c2ccc(Cl)cc2C(=O)NC1c1ccc([N+](=O)[O-])s1 (stereo not drawn)	DENV2 CPE rescue 45.5
CN1CCC(=O)N([C@H](CN=[N+]=[N-])Cc2ccccc2)CC1	MLL AF4-AF9 inh 43
O=C(N/N=C/c1cccc(F)c1)NC1CCCCC1	none (no result: RAD52 inh, DENV2 CPE rescue, RAD54 inh, MLL AF4-AF9 inh)
O=C1c2ccccc2CN1CCSC(=S)N1CCOCC1	DENV2 CPE rescue 21 (no result: INS-1E GSIS act)
CCN(C)C1CN(Cc2cn(Cc3ccccc3)nn2)S(=O)(=O)C1 (stereo not drawn)	DENV2 CPE rescue 20.9 (no result: RAD54 inh, dFosB activator)
CC(/C=C1\SC(=O)N(CC(=O)Nc2ccc(O)cc2)C1=O)=C\c1ccccc1	none
COc1ccc(NC(=O)/C=C/c2cccc(C(F)(F)F)c2)cn1	DENV2 CPE rescue 23
C[C@H]1CCCCO[C@H](CN(C)Cc2ccncc2)[C@@H](C)CN([C@@H](C)CO)C(=O)c2cc(NC(=O)Nc3ccc(C(F)(F)F)cc3)ccc2O1	RAD52 inh 57 (no result: dFosB activator)
Cc1ccc(SC(=O)c2c(C)noc2-c2cc(C)on2)cc1	DENV2 CPE rescue 41 (no result: INS-1E GSIS act)
CC(=O)N[C@@H]1CC[C@@H](CCNC(=O)C2CCCCC2)O[C@H]1CO	none (no result: RAD54 inh, dFosB activator)
CCN1C(=O)CC(c2ccccc2)N(C2CCCC2)c2nc(Nc3ccc(C(=O)NC4CCN(C)CC4)cc3OC)ncc21 (stereo not drawn)	none (no result: RAD52 inh, DENV2 CPE rescue, MLL AF4-AF9 inh, INS-1E GSIS act)
Cc1noc(C)c1S(=O)(=O)Nc1ccc2c(c1)C(=O)N([C@@H](C)CO)C[C@H](C)[C@@H](CN(C)CC1CC1)O2	none (no result: dFosB activator)
NS(=O)(=O)c1ccc(NC(=O)Cc2cccs2)cc1	none
Cc1nn(-c2ccccc2)c(N)c1N=Nc1ccccc1	MLL AF4-AF9 inh 31.3 (no result: RAD54 inh)
CCCN(CCC)CCNC(=O)c1cc2c(-c3ccccc3F)nn(C)c2s1	none (no result: RAD54 inh)
O=C(Nc1nnc(-c2ccccc2SCc2ccccc2F)s1)Nc1ccccc1F	INS-1E GSIS act 61 (no result: RAD52 inh, DENV2 CPE rescue, MLL AF4-AF9 inh)
N#C[C@@H]1[C@H](c2ccccc2C2=CCCC2)[C@H](CO)N1C(=O)NC1CCCCC1	none (no result: RAD54 inh, dFosB activator)
C[C@@H]1CN([C@@H](C)CO)C(=O)c2cccc(NC(=O)Nc3ccccc3)c2O[C@H]1CN(C)CC1CCCCC1	none (no result: dFosB activator)
O=C(CCCN=C1NS(=O)(=O)c2ccccc21)OCC(=O)c1ccccc1	none
CN(C)CC#Cc1ccc([C@@H]2[C@H]3CN(C(=O)Nc4ccccc4F)CCCCN3[C@H]2CO)cc1	none (no result: dFosB activator)
CCCC(=O)Nc1ccc2c(c1)C(=O)N(C)C[C@@H](OC)[C@@H](C)CN(Cc1nccs1)[C@@H](C)CO2	none (no result: dFosB activator)
COc1ccc(-c2ocnc2C(=O)Nc2ccccc2N2CCCCC2)cc1	none (no result: RAD52 inh, DENV2 CPE rescue, MLL AF4-AF9 inh, INS-1E GSIS act)
COc1ccc(C(=O)COC(=O)CCCN=C2NS(=O)(=O)c3ccccc32)c(OC)c1	DENV2 CPE rescue 35.8 (no result: RAD54 inh)
COc1ccc(CCC(=O)NC2CCC(C)CC2)cc1 (stereo not drawn)	INS-1E GSIS act 77
Cc1ccc(NC2c3ncccc3C(=O)N2C2CCCCC2)cc1 (stereo not drawn)	INS-1E GSIS act 56.1 (no result: RAD52 inh, DENV2 CPE rescue, RAD54 inh, MLL AF4-AF9 inh)
CCCC[C@@H]1CNCCN1CCc1cc(C(F)(F)F)cc(C(F)(F)F)c1	none
COc1ccc(S(=O)(=O)N2CCC(C(=O)NCCC(=O)NCc3ccccn3)CC2)cc1	DENV2 CPE rescue 36 (no result: dFosB activator, INS-1E GSIS act)
COc1cccc(S(=O)(=O)N(C)C[C@H]2Oc3cc(C4=CCCC4)ccc3S(=O)(=O)N([C@H](C)CO)C[C@@H]2C)c1	DENV2 CPE rescue 38 (no result: dFosB activator)
C[C@H]1CN([C@@H](C)CO)C(=O)c2cc(NC(=O)Nc3ccc(F)cc3)ccc2O[C@H]1CN(C)C(=O)Nc1cccc2ccccc12	none (no result: dFosB activator)
CC(=O)c1c(C)oc2ccc(NS(=O)(=O)c3ccc(O)c(C(=O)O)c3)cc12	none (no result: RAD52 inh, DENV2 CPE rescue, MLL AF4-AF9 inh, INS-1E GSIS act)
COc1ccc(CN(C)C[C@@H]2Oc3ccc(NC(=O)C4CCCCC4)cc3C(=O)N([C@@H](C)CO)C[C@@H]2C)cc1	DENV2 CPE rescue 38 (no result: dFosB activator)
COC(=O)c1c(CC[C@@H](CO)NC(=O)N[C@H](Cc2ccccc2)Cn2cc(-c3ccccn3)nn2)oc(C(C)=O)c1C(=O)OC	DENV2 CPE rescue 31.0 (no result: dFosB activator, INS-1E GSIS act)
COc1ccc(C(=O)c2ccccc2)cc1	none (no result: RAD54 inh)
COC(=O)N(C)C[C@H]1OCc2ccccc2-c2c(n(C)c3ccccc23)C(=O)N([C@@H](C)CO)C[C@H]1C	none (no result: dFosB activator)
Clc1ccc2c(N/N=C/c3cccnc3)ccnc2c1	RAD54 inh 70.9
C[C@@H]1CN([C@H](C)CO)S(=O)(=O)c2ccc(C#CC3CC3)cc2O[C@@H]1CN(C)C(=O)c1cccnc1	DENV2 CPE rescue inconclusive (no result: dFosB activator)
